Pf growth 48h: inhibits P. falciparum growth in the first generation, 48 h | AID 504832 | Potency, µM (top dose mostly 28.7 µM), for the others: top-dose activity change, negative = inhibition, usual class: inhibitors | P. falciparum luciferase growth in erythrocytes, 48 h | actives 5.9% (n = 310,000); further: on the % scale 0 is the no-effect control and ±100 the full control effect
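Compounds are pin-transferred into medium, infected erythrocytes (2% hematocrit, 0.1% parasitemia final) are added, and plates sit one parasite generation at 37 C in 5% CO2. Detection reagent is then added and luminescence measured.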
Pf growth 96h: P. falciparum growth inhibition at 96 hours. P. falciparum luciferase reporter growth, 96 h. actives 6.9% (n = 320,000). Potency, µM (series often up to 28.7 µM), inactives show at the top dose activity change, negative = inhibition, hits mostly inhibitors; further: on the % scale 0 is the no-effect control and ±100 the full control effect
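Two parasite generations (96 h, 37 C, 5% CO2) of compound exposure in infected erythrocytes (0.05% parasitemia, 2% hematocrit). Luciferase-reporter P. falciparum; decreased luminescence indicates inhibited growth, aimed at apicoplast-acting delayed death.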
SARS PLP yeast: SARS-CoV PLP inhibition in yeast; S. cerevisiae expressing SARS-CoV PLpro, growth rescue; Potency, µM (doses to about 32.9 µM), inactives show at the highest dose activity, positive = growth rescue, usual class: activators; actives 0.19% (n = 330,000); calls by dose curve; further: 0% is about no effect; nearly all actives have a fitted effect of over 55% in size
AMA1 RON2 block: AMA1-RON2 (P. falciparum) interaction inhibition | AID 720542 | Potency, µM (series often up to 58.2 µM), for inactives: at the highest dose activity change, negative = inhibition, most hits filed as inhibitors | AlphaScreen AMA1-biotinylated RON2 peptide binding | actives 0.2% (n = 360,000);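 further: 0% = vehicle wells and -100% = peptide control; nearly all actives have a fitted effect of over 45% in size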
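AMA1 (3D7) with his tag at 25 nM final met compounds first, then biotinylated RON2 peptide at 25 nM; detection used donor plus acceptor beads, 10 µg/mL apiece, read by AlphaScreen after 30 min at room temperature.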
The depositor's hits bear a star; ? = inconclusive; nt = no result given. Sampled rows, rich in hits. Any-hit rate of the full collection: about 9.4%. Unless noted, the call rests on the fitted dose curve; in most records, active means well fitted curve in the direction sought with a large enough effect; inconclusive means small, poorly fitted or top-dose-only effect, or another doubt; inactive means no such curve, though single readings can be large; an effect the other way counts as inactive or inconclusive. Potency means the concentration at half of the fitted maximal effect.

SMILES	Pf growth 48h	Pf growth 96h	SARS PLP yeast	AMA1 RON2 block
C(=N\Nc1nc(N2CCOCC2)nc(N2CCOCC2)n1)/c1cccnc1	21%	16%	8%	4%
Cc1ccc2c(c1)=N/C(=N\c1[nH]c(O)c3ccccc13)N=2	nt	nt	nt	155%
Cc1nn(-c2ccc(F)cc2)c2sc(C(=O)OC3CCOC3=O)cc12 (stereo unspecified)	45%	-1%	8%	-2%
COc1ccc(S(=O)(=O)NCC(c2cccnc2)N2CCN(c3ccc(F)cc3)CC2)cc1C (stereo unspecified)	4.7µM*	237%	-35%	-5%
COc1ccc(-c2nnn(CC(=O)N(Cc3ccccc3Cl)C(C(=O)NCC3CCCO3)c3ccco3)n2)cc1OC (stereo unspecified)	9.3µM*	19%	1%	5%
Fc1ccccc1N1CCN(Cc2nc(-c3ccccc3)no2)CC1	-7%	nt	-3%	17%
C=CCn1cc(C(=O)NCc2ccco2)c(=O)c2cc(S(=O)(=O)N3CCCCCC3)ccc21	?	?	1%	-16%
CCCC12CN(C(=O)c3ccc([N+](=O)[O-])cc3)CC(C)(CN(C(=O)c3ccc([N+](=O)[O-])cc3)C1)C2=O	12µM*	10µM*	1%	17%
Oc1[nH]c2ccccc2c1N=Nc1nc(Nc2ccccc2)nc(N2CCOCC2)n1	6.6µM*	?	1%	4%
COc1ccc(Cn2c(=N)c(C(=O)NC3CCCCC3)cc3c(=O)n4ccccc4nc32)cc1	4.7µM*	1.9µM*	0%	-3%
CCC(=O)N1CCc2cc(S(=O)(=O)CCC(=O)N3CCN(c4ccccc4)CC3)ccc21	?	9%	14%	-2%
COc1ccc(C)cc1S(=O)(=O)Nc1cccnc1	24%	6.6µM*	11%	5%
COc1ccc(-c2ccc(OC)c([C@H]3[C@H]4C=CC[C@@H](C)[C@@H]4C(=O)N3Cc3ccccc3)c2)cc1	?	?	-1%	-3%
CCNc1ccc(S(=O)(=O)NCCN(C)C)cc1[N+](=O)[O-]	5%	12%	6%	-3%
Cc1cc(/C=C2\SC(=Nc3ccc(F)cc3)NC2=O)c(C)n1-c1ccc(S(N)(=O)=O)cc1	13µM*	nt	-4%	-2%
CCOC(=O)CSCC(=O)N1N=C(c2cccs2)CC1c1ccc(F)cc1 (stereo unspecified)	15%	?	-5%	3%
CCNc1nc(NCC)nc(N/N=C/c2ccc([N+](=O)[O-])o2)n1	nt	4.1µM*	15%	5%
CCCCCCCNC(=O)C1(CC2CC(c3ccc(Cl)cc3)=NO2)CCN(C(=O)Cc2ccc(F)cc2)CC1 (stereo unspecified)	1%	12µM*	5%	-2%
Cc1cccc(NC(=O)CSc2nc(C3CC3)nc3ccccc23)c1	?	-10%	-1%	?
Cc1cccc(C(=O)O[C@@H]2[C@H](Cc3ccccc3)NS(=O)(=O)[C@H]3C[C@@H]4C=C[C@]23O4)c1	?	9.3µM*	5%	-20%
Cc1ccc2c(c1)c1c3n2CCN(C(=O)C2CC2)C3CCC1 (stereo unspecified)	nt	?	-1%	?
COC(=O)c1ccc(NC(=O)Nc2ccc(OC)cc2)cc1	-25%	-13%	0%	6%
Cc1ccc(N(C(=O)c2ccc3c(c2)OCO3)C2C=CS(=O)(=O)C2)cc1 (stereo unspecified)	1%	-24%	2%	-2%
Cc1ccc(-c2noc(=O)n2CC(=O)Nc2ccc(S(=O)(=O)NC3CC3)cc2)cc1	nt	?	-3%	-15%
COc1cc(C(=O)N(C)C2CCCCC2)ccc1OC1CCN(C(C)=O)CC1	-7%	?	1%	-1%
SMILES	Pf growth 48h	Pf growth 96h	SARS PLP yeast	AMA1 RON2 block
CC1(C)CC(CCN(Cc2ccccc2)C(=O)c2ccco2)(c2ccccc2)CCO1 (stereo unspecified)	?	1.9µM*	-42%	-12%
CC(=O)C1C(c2cccc(F)c2)NC(=O)NC1(O)C(F)(F)F (stereo unspecified)	-4%	4.7µM*	-1%	1%
Cc1ccc(-n2c(SCC(=O)Nc3cc(S(=O)(=O)N4CCOCC4)ccc3Cl)nc3ccccc3c2=O)cc1	10µM*	2.9µM*	10%	-2%
COCCN1Cc2cccc(C(=O)Nc3ccc(-c4nc5ccccc5[nH]4)cc3)c2C1=O	?	?	21%	-5%
Cc1ccc(-c2nnc(N3CCN(C(=O)COc4cccc(C)c4)CC3)c3ccccc23)cc1	8.3µM*	13µM*	-3%	-10%
O=C(COC(=O)CC1CC2CCC1C2)Nc1ccccc1[N+](=O)[O-] (stereo unspecified)	nt	nt	1%	?
